Some test systems named below: OVCAR-8 ovarian; OVCAR-5 ovarian; OVCAR-4 ovarian; SK-OV-3 ovarian; IGROV1 ovarian; OVCAR-3 ovarian; HS 578T breast; T-47D breast; BT-549 breast; MDA-MB-435 melanoma; SW-620 colon; MCF7 breast; HCT-116 colon; HCC-2998 colon; KM12 colon; NCI/ADR-RES ovarian.
What all share (experiment): NCI-60 one-dose screen, 48 h (100 = growth as untreated, 0 = no growth, -100 = all killed)
Holding throughout (details): 10 µM

This is part of a sample that, as a whole, favours compounds with a hit. Of some 83,000 tested, about 20% had one in any assay.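 Method: cells in 96-well plates; compound added at one concentration; 48 h incubation; percent growth measured; values under 10 scored active.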 Values without a mark were called inactive. The source made the active and inactive calls.

`O=c1[nH]c2ccc(Cl)cc2c2ccccc12`: the growth was 77.5% with OVCAR-8 ovarian; 84.2% in the test with OVCAR-5 ovarian; -3.77% (active) with OVCAR-4 ovarian; 39.4% with SK-OV-3 ovarian; 29.5% in the test with IGROV1 ovarian; 87% in the test with OVCAR-3 ovarian. For the same molecule, the growth in the test on HS 578T breast was 75.1%; in the test with T-47D breast, 10.4%; with BT-549 breast it was 100%; in the test with MDA-MB-435 melanoma, 72.1%; with SW-620 colon, 102%; in the test on MCF7 breast it was 93.1%. The growth in the test with HCT-116 colon was 38.4%; in the test on HCC-2998 colon it was 52.4%; in the test with KM12 colon, 65.2%.

As to `CC/C(=C(/c1ccc(OCCN(C)C)cc1)c1ccc(OC(=O)CCCCC(=O)c2c(C)[nH]c(/C=C3\N=C(c4ccc[nH]4)C=C3OC)c2C)cc1)c1ccccc1`, the growth with OVCAR-8 ovarian is 72.5%; in the test on OVCAR-5 ovarian, 91.3%; in the test with OVCAR-4 ovarian, 55%; with IGROV1 ovarian, 85.4%; in the test on OVCAR-3 ovarian, 80.1%; in the test with HS 578T breast, 33.8%. The growth with NCI/ADR-RES ovarian is 71.7%; in the test with T-47D breast it was 25.2%; in the test with BT-549 breast, 60.8%; in the test with MDA-MB-435 melanoma, 61.4%; in the test on SW-620 colon it was 55.8%; in the test on MCF7 breast, -22% (active). Further, the growth is 48.3% with HCT-116 colon and 76.6% in the test on HCC-2998 colon.

With `COc1ccc(OC)c(/C=C/c2nc(SC)n(-c3ccc(Cl)cc3)n2)c1`, the growth was 78.5% in the test with OVCAR-8 ovarian; 112% in the test with OVCAR-5 ovarian; 70% with OVCAR-4 ovarian; 83.8% in the test on SK-OV-3 ovarian; 61.8% in the test with IGROV1 ovarian; 91.2% in the test with HS 578T breast. Moreover, the growth in the test on T-47D breast was 42.8%; with BT-549 breast it was 80%; with MDA-MB-435 melanoma, 8.73% (active); in the test on SW-620 colon, 77.4%; with MCF7 breast it was 46.7%; with HCT-116 colon, 59.8%. Moreover, the growth with HCC-2998 colon was 69.6%; with KM12 colon, 53.1%.

For `COc1ccc(NC(=O)CSc2nc3ccccc3c(=O)n2CCc2ccccc2)cc1`, the growth in the test on OVCAR-8 ovarian was 60.7%; in the test with OVCAR-5 ovarian, 101%; with OVCAR-4 ovarian, 97%; in the test with IGROV1 ovarian, 82.3%; with OVCAR-3 ovarian it was 90.4%; with HS 578T breast, 51.2%. Further, the growth is 85.2% in the test with NCI/ADR-RES ovarian; 93.3% in the test with T-47D breast; 91.8% in the test with BT-549 breast; 90.5% in the test on MDA-MB-435 melanoma; 89.1% in the test on SW-620 colon; 89.9% with MCF7 breast. Besides, the growth is 87.6% with HCT-116 colon, 106% in the test on HCC-2998 colon and 84.4% in the test on KM12 colon.

As for `Nc1ccc2c(c1)Cc1cc(N)c(Br)cc1-2`, the growth is 102% in the test with OVCAR-8 ovarian; 113% in the test on OVCAR-5 ovarian; 116% with IGROV1 ovarian; 115% in the test on OVCAR-3 ovarian; 76.7% in the test with HS 578T breast; 90.2% in the test on NCI/ADR-RES ovarian. The growth with T-47D breast was 78.5%; with BT-549 breast it was 94.4%; in the test on MDA-MB-435 melanoma, 102%; with SW-620 colon, 108%; with MCF7 breast, 51.4%; with HCT-116 colon, 101%. For the same molecule, the growth in the test on HCC-2998 colon is 80.8%; in the test on KM12 colon, 99.6%.

As for `CCCCC/C=C/C(=O)CCc1ccc(O)c(OC)c1`, the growth in the test on OVCAR-8 ovarian was 88.6%; in the test on OVCAR-5 ovarian it was 127%; with SK-OV-3 ovarian, 86.7%; with OVCAR-3 ovarian, 55.8%; in the test with HS 578T breast it was 104%; in the test with BT-549 breast, 66.9%. The growth in the test on MDA-MB-435 melanoma is 19.4%; with SW-620 colon, 68.4%; in the test on MCF7 breast, 1.77% (active); in the test on HCT-116 colon it was 13.6%; with HCC-2998 colon it was 21%; in the test with KM12 colon, 31.1%.

On to `O=C1c2ccc3c4c(ccc(c24)C(=O)N1CCNCc1ccccc1)C(=O)N(CCNCc1ccccc1)C3=O`, for which the growth is 2.34% (active) in the test with OVCAR-8 ovarian; 132% with OVCAR-5 ovarian; -97.8% (active) with OVCAR-4 ovarian; 109% with SK-OV-3 ovarian; -75.7% (active) with IGROV1 ovarian; -62.6% (active) in the test on OVCAR-3 ovarian. For the same molecule, the growth with HS 578T breast is 102%; with T-47D breast it was -27.2% (active); in the test with BT-549 breast, -21.3% (active); with MDA-MB-435 melanoma it was -75.6% (active); in the test with SW-620 colon, 3.88% (active); with MCF7 breast, -45.4% (active). The growth in the test with HCT-116 colon was -18% (active); in the test on HCC-2998 colon, -92.2% (active); in the test on KM12 colon, -43.3% (active).

As for `N#Cc1cc(-c2cc3ccccc3o2)oc1N`, the growth in the test on OVCAR-8 ovarian is 4.89% (active); in the test with OVCAR-5 ovarian, 20.9%; in the test with OVCAR-4 ovarian, 20.5%; with SK-OV-3 ovarian, 17.3%; in the test on IGROV1 ovarian, 7.67% (active); with OVCAR-3 ovarian, -7.74% (active). Further, the growth is -37.9% (active) with HS 578T breast; 11.1% with NCI/ADR-RES ovarian; 27.9% in the test on T-47D breast; 5.63% (active) in the test on MDA-MB-435 melanoma; 12% in the test with SW-620 colon; 22.9% in the test with MCF7 breast. Moreover, the growth in the test with HCT-116 colon is 8.05% (active); in the test with KM12 colon, 0.443% (active).

Consider `Clc1nc(Cl)c2c(ncn2C/C=C\Cn2cnc3c(Cl)nc(Cl)nc32)n1`, for which the growth in the test on OVCAR-8 ovarian is -83% (active); in the test on OVCAR-5 ovarian, -76.7% (active); with OVCAR-4 ovarian it was -69% (active); with SK-OV-3 ovarian, 34.5%; in the test with IGROV1 ovarian it was -83.7% (active); in the test on OVCAR-3 ovarian, -98.9% (active). For the same molecule, the growth with HS 578T breast was -53% (active); with NCI/ADR-RES ovarian, 11%; with T-47D breast it was -47% (active); with MDA-MB-435 melanoma, -44.9% (active); in the test with SW-620 colon, -92.2% (active); in the test with MCF7 breast, -1.6% (active). Moreover, the growth was -15.4% (active) in the test with HCT-116 colon and -94.5% (active) with KM12 colon.

`O=C1C(=O)c2ccccc2C(O)=C1CCCc1ccc(C2CCCCCC2)cc1`: the growth is 46.8% with OVCAR-8 ovarian; 82.6% with OVCAR-5 ovarian; 20.9% in the test on OVCAR-4 ovarian; 48.8% in the test on SK-OV-3 ovarian; 21% in the test with IGROV1 ovarian; 51.5% in the test on OVCAR-3 ovarian. The growth was 115% with HS 578T breast; 29% with T-47D breast; 33.9% in the test with MDA-MB-435 melanoma; 32.9% in the test with SW-620 colon; 25.5% in the test with MCF7 breast; 24.6% with HCT-116 colon. In addition, the figures for the growth in the test on HCC-2998 colon and in the test with KM12 colon were 8.94% (active) and 37.8%, respectively.

`OCC1OC(n2cnc3c(N/N=C\c4ccccn4)ncnc32)C(O)C1O` (configuration not stated): the growth in the test with OVCAR-8 ovarian is 23.2%; with OVCAR-5 ovarian, 43.3%; in the test on OVCAR-4 ovarian, 21.6%; in the test on SK-OV-3 ovarian, 11.7%; with IGROV1 ovarian, -6.53% (active); with OVCAR-3 ovarian, 24.3%. For the same molecule, the growth in the test on HS 578T breast is 14.5%; with BT-549 breast it was 44.3%; in the test on MDA-MB-435 melanoma, 23.6%; in the test with SW-620 colon it was 23.9%; in the test with MCF7 breast, 16.8%; in the test on HCT-116 colon, 11.9%. For the same molecule, the values for the growth in the test on HCC-2998 colon and with KM12 colon were 10.9% and 26.7%, respectively.

In the case of `S=c1[nH]ccn1-c1c(Cl)cccc1Cl`, the growth was 103% in the test on OVCAR-8 ovarian; 107% with OVCAR-5 ovarian; 97.1% in the test on OVCAR-4 ovarian; 102% in the test with SK-OV-3 ovarian; 111% with OVCAR-3 ovarian; 109% in the test on HS 578T breast. In addition, the growth is 102% with NCI/ADR-RES ovarian; 88.9% in the test on BT-549 breast; 97.3% with MDA-MB-435 melanoma; 106% in the test on SW-620 colon; 97.8% in the test with MCF7 breast; 93.9% in the test with HCT-116 colon. For the same molecule, the growth was 99.5% with HCC-2998 colon and 104% in the test with KM12 colon.

For the molecule `COc1ccc2c(c1)sc1nc(-c3ccccc3)c(-c3cccnc3)n12`, the growth was 104% with OVCAR-8 ovarian; 110% in the test on OVCAR-5 ovarian; 88.1% with OVCAR-4 ovarian; 108% in the test with SK-OV-3 ovarian; 94.7% with IGROV1 ovarian; 113% with OVCAR-3 ovarian. In addition, the growth is 99.7% in the test on HS 578T breast; 96.4% in the test with NCI/ADR-RES ovarian; 93.3% in the test on T-47D breast; 85.1% in the test on BT-549 breast; 99.4% in the test with MDA-MB-435 melanoma; 97.5% in the test on SW-620 colon. For the same molecule, the growth was 102% in the test on MCF7 breast, 78.5% in the test on HCT-116 colon and 106% in the test on KM12 colon.

With `COc1cc(CNCCCCCCN2C(=O)c3cccc4cccc(c34)C2=O)ccc1O`, the growth in the test with OVCAR-8 ovarian is 69%; with OVCAR-5 ovarian it was 116%; in the test with SK-OV-3 ovarian it was 69%; with OVCAR-3 ovarian, 90.1%; with HS 578T breast, 106%; in the test with T-47D breast, 65.3%. In addition, the growth is 83.2% in the test with BT-549 breast; 58.1% in the test with MDA-MB-435 melanoma; 57.9% with SW-620 colon; 11.4% in the test with MCF7 breast; 31.4% with HCT-116 colon; -21.3% (active) in the test on HCC-2998 colon. Besides, the growth in the test with KM12 colon is 72.3%.

Source of the values: PubChem BioAssay (NCI).
